Source: ChEMBL document CHEMBL5606460, “ASAP - DENV-2 NS2B-NS3 protease fluorescence single point” (2024)
Screen size: about 2,000 compounds; about 110 (5.5%) showed an effect of 50% or more. The list comes from a sample in which strong results are over-represented; it also holds similar structures and randomly drawn compounds.

Target: Genome polyprotein (dengue virus type 2) (UniProt P29990)
[1] = Thailand/16681/1984, Concentration 25.0 uM, Number of replicates 1.0

`CCc1nc(CNC(=O)[C@]2(c3ccc(F)cc3)CCCNC2)n[nH]1` was tested, and the inhibition (Thailand/16681/1984, Concentration 49.5 uM, Number of replicates 2.0, Standard deviation 0.49799700461423274 %) was -1.23%, the inhibition (Thailand/16681/1984, Concentration 99.01 uM, Number of replicates 2.0, Standard deviation 0.6482125452450617 %) was -1.25% and the inhibition (Thailand/16681/1984, Concentration 198.0 uM, Number of replicates 2.0, Standard deviation 1.0139545093997464 %) was -1.41%.
`O=Cc1ccc(N2CCC(C(=O)NCc3ccccc3Br)CC2)cc1` was tested, and the inhibition [1] was 12.3%.
Compound `O=Cc1ccc(N2CCC(C(=O)NCc3ccc4ccccc4n3)CC2)cc1` has an inhibition [1] of 12.8%.
Compound `Cc1nc(C2CCN(Cc3c[nH]c4ccccc34)CC2)sc1C(=O)O` has an inhibition (Thailand/16681/1984, Concentration 49.5 uM, Number of replicates 2.0, Standard deviation 2.532196482700825 %) of -7.37%, an inhibition (Thailand/16681/1984, Concentration 99.01 uM, Number of replicates 2.0, Standard deviation 0.1962596660766768 %) of -5.26% and an inhibition (Thailand/16681/1984, Concentration 198.0 uM, Number of replicates 2.0, Standard deviation 1.7247831523377455 %) of -1.52%.
In the case of `COC(=O)c1cncc(C(=O)Nc2ccncc2C)c1`, the inhibition (Thailand/16681/1984, Concentration 49.5 uM, Number of replicates 2.0, Standard deviation 6.3209660189886 %) is reported as 2.4%, the inhibition (Thailand/16681/1984, Concentration 99.01 uM, Number of replicates 2.0, Standard deviation 0.9582277355643998 %) is reported as -1.8% and the inhibition (Thailand/16681/1984, Concentration 198.0 uM, Number of replicates 2.0, Standard deviation 0.7051109593221626 %) is reported as -2.38%.
`Cc1cc(S(=O)(=O)NCCNC(=O)c2ccc(O)c(NC(=O)c3ccncc3F)c2C)c(C)s1` gave an inhibition (Thailand/16681/1984, Concentration 49.5 uM, Number of replicates 2.0, Standard deviation 0.0696651159595359 %) of -1.95%, an inhibition (Thailand/16681/1984, Concentration 99.01 uM, Number of replicates 2.0, Standard deviation 0.12517951182523615 %) of -1.5% and an inhibition (Thailand/16681/1984, Concentration 198.0 uM, Number of replicates 2.0, Standard deviation 0.5034395957498385 %) of 0.045%.
`COc1ccc(CN(C)C(=O)C2CCN(c3ccc(C=O)cc3)CC2)c(OC)c1` gave an inhibition [1] of 14%.
`NC(=O)c1c(NC(=O)C2CCN(c3ccc(C=O)cc3)CC2)sc2c1CCCC2` showed an inhibition [1] of 38.6%.
With `CCn1cc(S(=O)(=O)Nc2ccc(Cl)cc2C(=O)NC)cn1` the inhibition (Thailand/16681/1984, Concentration 49.5 uM, Number of replicates 2.0, Standard deviation 0.5029835247021022 %) was -6.21%.
For `C[C@@H](c1ccccc1)N(C(=O)C1CCN(c2ccc(C=O)cc2)CC1)[C@@H](C)c1ccccc1`, the inhibition [1] was 15.2%.
`CC1(C)Cc2sc(NC(=O)Cc3ccc(S(N)(=O)=O)cc3)c(C#N)c2CN1CC1CCCCC1` gave an inhibition (Thailand/16681/1984, Concentration 49.5 uM, Number of replicates 2.0, Standard deviation 0.009484052439315419 %) of 8.25%, an inhibition (Thailand/16681/1984, Concentration 99.01 uM, Number of replicates 2.0, Standard deviation 0.7150155530159198 %) of 14.5% and an inhibition (Thailand/16681/1984, Concentration 198.0 uM, Number of replicates 2.0, Standard deviation 0.2762742778628508 %) of 23.9%.
Compound `Cc1cc(CO)c2cccc(Cc3ccccc3C(=O)NCc3ccc(S(N)(=O)=O)cc3)c2n1` has an inhibition (Thailand/16681/1984, Concentration 49.95 uM, Number of replicates 2.0, Standard deviation 1.5695359944911405 %) of 4.94% and an inhibition (Thailand/16681/1984, Concentration 99.9 uM, Number of replicates 2.0, Standard deviation 2.135114838489864 %) of 9.8%.
`Cc1cc(N)cc(CNC(=O)c2ccccc2Cc2cccc3c(CO)cc(C)nc23)c1` showed an inhibition (Thailand/16681/1984, Concentration 49.95 uM, Number of replicates 2.0, Standard deviation 1.0161746789387547 %) of 47.1% and an inhibition (Thailand/16681/1984, Concentration 99.9 uM, Number of replicates 2.0, Standard deviation 1.7549489162224476 %) of 74.7%.
`Cc1cc(CO)c2cccc(CC(=O)NCc3sccc3C)c2n1` gave an inhibition (Thailand/16681/1984, Concentration 49.95 uM, Number of replicates 2.0, Standard deviation 0.3413314788746907 %) of 44% and an inhibition (Thailand/16681/1984, Concentration 99.9 uM, Number of replicates 2.0, Standard deviation 0.321257440691134 %) of 63.7%.
For `Cc1cc(CO)c2cccc(Cc3ccccc3C(=O)NCc3ccc(C(N)=O)cc3)c2n1`, the inhibition (Thailand/16681/1984, Concentration 49.95 uM, Number of replicates 2.0, Standard deviation 0.2888981019288338 %) was 2.07% and the inhibition (Thailand/16681/1984, Concentration 99.9 uM, Number of replicates 2.0, Standard deviation 0.18972386998439544 %) was 5.84%.
`Cc1cc(CO)c2cccc(Cc3cccc(C(=O)NCc4sccc4C)c3)c2n1` gave an inhibition (Thailand/16681/1984, Concentration 49.95 uM, Number of replicates 2.0, Standard deviation 0.7466793423372446 %) of 1.25% and an inhibition (Thailand/16681/1984, Concentration 99.9 uM, Number of replicates 2.0, Standard deviation 0.16169689007422708 %) of 23.8%.
`Cc1cc(CO)c2cccc(Cc3ccccc3C(=O)NCc3sccc3C)c2n1` was tested, and the inhibition (Thailand/16681/1984, Concentration 49.95 uM, Number of replicates 2.0, Standard deviation 0.661878407993628 %) was 1.17% and the inhibition (Thailand/16681/1984, Concentration 99.9 uM, Number of replicates 2.0, Standard deviation 2.367239112425795 %) was 7.83%.
In the case of `CC(C)NC(=O)CN1CCN(C(=O)C2CCN(c3ccc(C=O)cc3)CC2)CC1`, the inhibition [1] is reported as 11.2%.
`Cc1cn2nnc(C(=O)N3CCC[C@H](c4nc(=O)[nH][nH]4)C3)c2c(=O)[nH]1` gave an inhibition (Thailand/16681/1984, Concentration 49.5 uM, Number of replicates 2.0, Standard deviation 1.1306810071407891 %) of -1.83%, an inhibition (Thailand/16681/1984, Concentration 99.01 uM, Number of replicates 2.0, Standard deviation 1.1436614778388714 %) of -1.38% and an inhibition (Thailand/16681/1984, Concentration 198.0 uM, Number of replicates 2.0, Standard deviation 0.31245549284811885 %) of -1.83%.
For `Cc1cc(CO)c2cccc(Cc3cccc(C(=O)N[C@H]4C[C@@H](O)C4)c3)c2n1`, the inhibition (Thailand/16681/1984, Concentration 49.95 uM, Number of replicates 2.0, Standard deviation 0.3715430142368757 %) was 6.97% and the inhibition (Thailand/16681/1984, Concentration 99.9 uM, Number of replicates 2.0, Standard deviation 0.8666943057865014 %) was 29.2%.
`Cc1cc(CO)c2cccc(C[C@H](NC(=O)c3cc(C(F)F)nn3C)C(=O)O)c2n1` showed an inhibition (Thailand/16681/1984, Concentration 49.95 uM, Number of replicates 2.0, Standard deviation 1.4383595761786832 %) of 1.98% and an inhibition (Thailand/16681/1984, Concentration 99.9 uM, Number of replicates 2.0, Standard deviation 0.48778570830386186 %) of 5.89%.
Work on `Cc1nc(N)c2cccc(Cl)c2n1` yielded an inhibition (Thailand/16681/1984, Concentration 49.95 uM, Number of replicates 2.0, Standard deviation 5.075529174302592 %) of -8.29% and an inhibition (Thailand/16681/1984, Concentration 99.9 uM, Number of replicates 2.0, Standard deviation 2.1313934403537464 %) of -8.87%.
For `COc1ccccc1N1CCN(C(=O)C2CCN(c3ccc(C=O)cc3)CC2)CC1`, the inhibition [1] was 12.1%.
`N[C@@H]1CCCC[C@H]1C(=O)Nc1cccc2cccnc12` gave an inhibition (Thailand/16681/1984, Concentration 49.95 uM, Number of replicates 2.0, Standard deviation 3.2838754106489776 %) of -8.7% and an inhibition (Thailand/16681/1984, Concentration 99.9 uM, Number of replicates 2.0, Standard deviation 3.148144351005342 %) of -7.2%.
`NCCC(=O)Nc1cccc2cccnc12` showed an inhibition (Thailand/16681/1984, Concentration 49.95 uM, Number of replicates 2.0, Standard deviation 1.674842930068702 %) of -9.45% and an inhibition (Thailand/16681/1984, Concentration 99.9 uM, Number of replicates 2.0, Standard deviation 2.956474982493684 %) of -7.49%.
